Data taken from PubChem BioAssay (NCATS).
Inconclusive results are not listed. Active and inactive are the calls of the source. Calls follow the shape of the dose curve; as a rule, active = well fitted curve in the direction sought with a large enough effect; inconclusive = small, poorly fitted or top-dose-only effect, or another doubt; inactive = no such curve, though single readings can be large; an effect the other way counts as inactive or inconclusive.

Columns and labels:
[1] = A2780 Cisplatin Sensitive Ovarian Cancer Cell Toxicity qHTS against the NCATS CANVASS Library (AID 1347353); settings: A2780 ovarian cancer viability, ATPLite luminescence, 72 h; at 91.4 µM (top of the series) unless noted; also: nearly all actives have a fitted effect of over 60% in size
How it was run: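 Seventy-two-hour exposure of cisplatin-sensitive A2780 ovarian cells to an 11-concentration qHTS series; cytotoxicity is inferred from loss of ATPLite luminescence. Bortezomib titration served as positive control.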

[2] = UWB1.289-WTBRCA1 Cancer Cell Toxicity qHTS against the NCATS CANVASS Library (AID 1347354)
How it was run: (§1)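 qHTS cytotoxicity: compounds tested in 11 concentrations on 1000 seeded cells per well over 72 h; bortezomib served as control; signal from CellTiter-Glo luminescence.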

[3] = HEK-293 Cancer Cell Toxicity qHTS against the NCATS CANVASS Library (AID 1347355); settings: outcome: dose series up to 46.1 µM; also: nearly all actives have a fitted effect of over 65% in size
How it was run: as §1

[4] = HPAF-II 24hr Apoptosis Induction qHTS against the NCATS CANVASS Library (AID 1347356)
How it was run: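 Apoptosis induction in HPAF-II pancreatic cancer cells is measured as caspase-3/7 luminescence after a 24-hour exposure to compounds.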

[5] = HEK293 18hr Apoptosis Induction qHTS against the NCATS CANVASS Library (AID 1347357)
How it was run: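 Natural products applied to HEK293 for 18 hr; Caspase-Glo 3/7 readout.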

[6] = HPAF-II 12hr Apoptosis Induction qHTS against the NCATS CANVASS Library (AID 1347358)
How it was run: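 Apoptosis in HPAF-II pancreatic cancer cells is scored as caspase 3/7 luminescence following a 12-hour exposure to an 11-point compound series.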

[7] = HEK293 24hr Apoptosis Induction qHTS against the NCATS CANVASS Library (AID 1347359)
How it was run: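 HEK293 cells, 500 per well, exposed to an 11-point compound series for 24 hours at 37 degrees C. Caspase 3/7 activity read by Caspase-Glo luminescence (DEVD substrate) after 15 min at room temperature.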

[8] = HPAF-II 18hr Apoptosis Induction qHTS against the NCATS CANVASS Library (AID 1347360)
How it was run: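 Luminescent DEVD-substrate signal, proportional to caspase activity, is measured in HPAF-II cells after 18-hour treatment across a concentration series; doxorubicin serves as control.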

[9] = HEK293 12hr Apoptosis Induction qHTS against the NCATS CANVASS Library (AID 1347361)
How it was run: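 Luminescent caspase-3/7 signal, proportional to enzyme activity, was recorded from HEK293 cultures in DMEM + 10% FBS treated for 12 hours with titrated natural products (11 points). Doxorubicin (0.1nM - 4uM) served as control.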

[10] = tested on: NAD(P)H diaphorase (Clostridium kluyveri); assay: Diaphorse counterscreen qHTS: Assay Interference Panel against the NCATS CANVASS Library (AID 1347362)
How it was run: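 Clostridium kluyveri diaphorase in PBS + 0.01% Tween-20 preincubated 15 min with compounds. Resazurin and NADH then added for 5 min at room temperature in the dark; resorufin fluorescence read (ex 525, em 598).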

[11] = target: Luciferin 4-monooxygenase (Photinus pyralis) (UniProt P08659); assay: Firefly luciferase counterscreen qHTS: Assay Interference Panel against the NCATS CANVASS Library (AID 1347363)
Chain of Luciferin 4-monooxygenase (Photinus pyralis) (P08659 whole entry, looked up): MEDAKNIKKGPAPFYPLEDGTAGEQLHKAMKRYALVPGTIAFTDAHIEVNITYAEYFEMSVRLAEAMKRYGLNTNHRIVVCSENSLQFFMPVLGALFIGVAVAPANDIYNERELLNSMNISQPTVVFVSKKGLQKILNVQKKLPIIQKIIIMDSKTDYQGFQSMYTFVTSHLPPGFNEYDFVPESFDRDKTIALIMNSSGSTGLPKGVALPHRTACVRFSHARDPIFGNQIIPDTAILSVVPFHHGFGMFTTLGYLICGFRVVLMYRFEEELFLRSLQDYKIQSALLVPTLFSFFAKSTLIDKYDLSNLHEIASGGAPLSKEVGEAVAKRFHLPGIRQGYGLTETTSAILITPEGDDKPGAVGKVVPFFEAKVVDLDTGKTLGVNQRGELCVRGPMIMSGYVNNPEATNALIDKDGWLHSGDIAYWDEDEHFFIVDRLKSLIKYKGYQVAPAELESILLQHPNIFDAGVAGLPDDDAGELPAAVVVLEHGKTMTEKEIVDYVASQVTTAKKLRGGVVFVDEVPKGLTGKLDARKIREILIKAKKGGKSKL
How it was run: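 Purified P. pyralis luciferase (0.04 ug/mL, 4x reagent) added to Tris-acetate buffer with 0.013 mM D-luciferin, 0.013 mM ATP and 13.3 mM Mg-acetate; compounds preincubated 15 min, then luminescence read after 5 min, RT.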

[12] = KB-8-5-11 Cancer Cell Toxicity qHTS against the NCATS CANVASS Library (AID 1347364); also: nearly all actives have a fitted effect of over 75% in size
How it was run: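 Natural products were titrated in 11 points onto KB-8-5-11 cells, 500 per well, and cytotoxicity was scored from CellTiter-Glo luminescence after 72 hr culture.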

[13] = SDT Cancer Cell Toxicity qHTS against the NCATS CANVASS Library (AID 1347365);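 also: SDT canine glioma cells 500 per well in 1536 well plates; nearly all actives have a fitted effect of over 60% in size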
How it was run: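 Dispense 500 SDT cells per well; pin-transfer compounds; incubate 72 hr at 37C, 5% CO2, 95% RH; add CellTiterGlo and read luminescence.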

[14] = KB-3-1 Cancer Cell Toxicity qHTS against the NCATS CANVASS Library (AID 1347366); also: nearly all actives have a fitted effect of over 75% in size
How it was run: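 Cytotoxicity toward KB-3-1 cells (500/well, DMEM + 10% FBS) was scored by CellTiter-Glo luminescence following 72 hr exposure at 37C, with bortezomib titrated as control.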

[15] = qHTS for ATAD5 Agonist screened against the NCATS CANVASS Library (AID 1347367);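 also: luciferase reporter driven by ATAD5 which rises upon DNA damage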
How it was run: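 Genotoxicity was scored as increased ATAD5-luciferase luminescence in HEK293T after 16hr of exposure, with cell viability measured by fluorescence beforehand in the same well.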

[16] = G06 Cancer Cell Toxicity qHTS against the NCATS CANVASS Library (AID 1347368); also: nearly all actives have a fitted effect of over 60% in size
How it was run: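 Cytotoxicity toward canine glioma G06 cells is scored from cellular ATP via luminescence after 72 hr compound exposure at 500 cells/well.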

[17] = MCF7 Cancer Cell Toxicity qHTS against the NCATS CANVASS Library (AID 1347369)
How it was run: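 This 72 hr qHTS scored MCF7 viability by CellTiterGlo luminescence, with 500 cells/well; bortezomib titration ran as control.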

[18] = qHTS for ATAD5 Antagonist screened against the NCATS CANVASS Library (AID 1347370);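 also: HEK293T cells carrying an ATAD5 luciferase reporter co-treated with 10 µM 5-fluorouridine; nearly all actives have a fitted effect of over 65% in size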
How it was run: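 HEK293T cells with a stably integrated ATAD5-controlled luciferase reporter were exposed to compounds (11-pt) alongside 10 uM 5-fluorouridine as ATAD5 stabilizer for 16hr at 37C. Viability was read by CellTiter-Fluor fluorescence, then ATAD5 by luminescence.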

[19] = J3T Cancer Cell Toxicity qHTS against the NCATS CANVASS Library (AID 1347371);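 also: J3T is a canine glioma cancer cell line seeded at 500 cells per well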
How it was run: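 Viability of the J3T glioma line from dog is scored by ATP luminescence after a 72 hr incubation with natural products.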

[20] = target: Nuclear receptor subfamily 1 group I member 3 (Homo sapiens) (UniProt Q14994); assay: qHTS for Constitutive Androstane Receptor (CAR) Antagonist screened against the NCATS CANVASS Library (AID 1347372);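 also: cells stimulated with 50 nM CITCO agonist so inhibition reflects antagonism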
Chain of Nuclear receptor subfamily 1 group I member 3 (Homo sapiens) (Q14994 whole entry, looked up): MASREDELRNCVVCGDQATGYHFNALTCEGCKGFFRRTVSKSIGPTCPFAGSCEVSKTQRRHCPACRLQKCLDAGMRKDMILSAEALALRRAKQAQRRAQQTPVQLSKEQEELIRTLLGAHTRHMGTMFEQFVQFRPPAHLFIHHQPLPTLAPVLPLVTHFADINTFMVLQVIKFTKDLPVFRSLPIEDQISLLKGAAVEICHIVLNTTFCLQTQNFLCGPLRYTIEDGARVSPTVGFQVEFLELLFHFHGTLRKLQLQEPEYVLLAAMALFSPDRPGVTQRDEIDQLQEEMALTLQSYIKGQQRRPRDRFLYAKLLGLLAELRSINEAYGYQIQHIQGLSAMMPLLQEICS
How it was run: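 HepG2 cells stably carrying hCAR and CYP2B6-2.2kb luciferase reporter, 2500 cells/well, compound with 50 nM CITCO agonist for 24hr at 37C. ONE-Glo luminescence measured CAR activity; CellTiter-Fluor read viability.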

Measured: outcome

O=C1C[C@@H]2OCC=C3CN4CC[C@]56c7ccccc7N1[C@H]5[C@H]2[C@H]3C[C@H]46
inactive: all assays above

COc1ccc2[nH]cc(CCN)c2c1
inactive: [1] inactive [at 46.1 µM] | [2] | [3] | [4] | [5] | [6] | [7] | [8] | [9] | [10] | [11] | [12] | [14] | [15] | [16] | [17] | [18] | [19] | [20]
